Data as given in PubChem BioAssay.
This is one part of the list. Activity calls are given as the source filed them.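 How the source made its calls, unless noted: active means signal rise of 40% or more at 20 µM, treated as a fluorescence artifact; inactive means the rest.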

Columns and labels:
[1] = Apaf-1 inhibitors, single-dose retest, confirmation, biochemical, fluorescence, DEVD-Rh110, 20 µM (AID 504614;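 active means mean inhibition of at least 40% at 20 µM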;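 further: plate controls were DMSO wells for no effect and DEVD-CHO caspase inhibitor control wells for full effect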); conditions: reconstituted apoptosome, caspase-3 DEVD-Rh110 fluorescence; at 20 µM; stronger effect = higher value
[2] = Rh110 fluorescence interference by putative Apaf-1 inhibitors, confirmation, artefact control for Apaf-1 inhibitor project, biochemical, 20 µM (AID 504615); conditions: quenched caspase reaction, at 20 µM, stronger effect = higher value
[3] = biological target: Protein Mdm4 (Homo sapiens) + E3 ubiquitin-protein ligase Mdm2 (Homo sapiens) (UniProt O15151+Q00987); experiment: retested Mdm2-MdmX interaction blockers, confirmation, cell-based, luminescence, single concentration, set 2 (AID 504601;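 active means mean inhibition of the luminescence signal across two replicates at or above 26 percent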); conditions: SaOS-2 split-luciferase Mdm2/MdmX complementation, at 8 µM, stronger effect = higher value
Sequence of Protein Mdm4 (Homo sapiens) + E3 ubiquitin-protein ligase Mdm2 (Homo sapiens) (O15151 whole entry, looked up): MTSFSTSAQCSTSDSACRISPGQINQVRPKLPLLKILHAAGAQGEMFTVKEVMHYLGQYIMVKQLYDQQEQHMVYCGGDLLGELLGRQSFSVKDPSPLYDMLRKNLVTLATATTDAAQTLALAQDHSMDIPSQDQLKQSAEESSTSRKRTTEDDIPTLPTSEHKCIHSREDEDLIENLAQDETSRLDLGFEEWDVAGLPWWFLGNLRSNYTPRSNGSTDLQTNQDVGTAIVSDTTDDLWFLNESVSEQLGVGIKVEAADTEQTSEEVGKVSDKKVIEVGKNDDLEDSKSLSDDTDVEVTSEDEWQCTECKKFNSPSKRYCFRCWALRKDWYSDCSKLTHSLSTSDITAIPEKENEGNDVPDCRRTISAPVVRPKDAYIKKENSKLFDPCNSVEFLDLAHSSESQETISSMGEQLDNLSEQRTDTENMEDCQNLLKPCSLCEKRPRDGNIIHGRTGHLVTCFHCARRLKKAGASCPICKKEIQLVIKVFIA
Sequence of Protein Mdm4 (Homo sapiens) + E3 ubiquitin-protein ligase Mdm2 (Homo sapiens) (Q00987 whole entry, looked up): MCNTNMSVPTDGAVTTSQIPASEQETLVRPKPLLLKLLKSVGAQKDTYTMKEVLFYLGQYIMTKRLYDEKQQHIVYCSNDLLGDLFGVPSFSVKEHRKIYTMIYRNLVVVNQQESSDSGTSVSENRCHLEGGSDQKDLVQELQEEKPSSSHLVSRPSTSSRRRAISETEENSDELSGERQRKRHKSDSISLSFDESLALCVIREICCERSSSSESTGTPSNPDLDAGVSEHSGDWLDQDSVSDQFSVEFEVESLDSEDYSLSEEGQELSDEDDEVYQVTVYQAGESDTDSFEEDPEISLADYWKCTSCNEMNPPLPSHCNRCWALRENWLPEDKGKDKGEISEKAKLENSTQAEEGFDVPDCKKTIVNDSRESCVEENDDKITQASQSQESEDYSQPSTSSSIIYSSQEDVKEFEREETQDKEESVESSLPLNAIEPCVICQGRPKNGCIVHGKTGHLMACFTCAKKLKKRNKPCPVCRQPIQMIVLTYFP

[4] = HIF-2a reporter inhibitor retest, confirmation, luminescence, 786-0 RCC cells (AID 651580;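 active means mean inhibition across four replicates of at least 40 percent at the single tested concentration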); conditions: HIF-2a luciferase reporter luminescence, overnight, at 18.8 µM, stronger effect = higher value
[5] = HIF-1a luciferase reporter signal reduction – MiaPaCa-2 cells, single concentration, counter-screen for HIF-2a inhibitor project, confirmation (AID 651589;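 active means mean inhibition of the reporter signal across four replicates at the single tested dose of 50% or more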); conditions: MiaPaCa-2 HIF-1a luciferase reporter, desferoxamine, overnight; at 18.8 µM; stronger effect = higher value
[6] = inhibitors of PAF-induced NF-kB signaling, retest, confirmation, cell-based, GFP fluorescence, single concentration (AID 602472; in the data active means inhibition above about 40%;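 further: stimulus PAF is a Pseudomonas aeruginosa filtrate and not platelet activating factor; plate controls were DMSO wells with stimulus for no effect and unstimulated DMSO wells for full effect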); conditions: KKLEB CF airway cells, overnight, at 5 µM, stronger effect = higher value
[7] = inhibitors of PAF-induced NFkB signaling in CF airway cells, dose response, cell-based, uHTS hits, panel, cytotoxicity readout (AID 624344); conditions: CF bronchial epithelial cells, PAF-induced NFkB reporter inhibition, with PAF, run 1; at 79 µM (top of the series) unless noted
[8] = as above; conditions: CF bronchial epithelial cells, PAF-induced NFkB reporter inhibition, with PAF, run 2; at 79 µM (top of the series) unless noted
[9] = biological target: Tumor necrosis factor receptor superfamily member 10B (Homo sapiens) (UniProt O14763); experiment: caspase-8 TRAIL sensitization, hit retest, confirmation, cell-based, NB7+caspase-8, with/without TRAIL, luminescence panel (AID 651596; in the data active means activity above about 50%); conditions: NB7 neuroblastoma + caspase-8, TRAIL sensitization, luminescence viability, with TRAIL, mean of runs, at 10 µM, stronger effect = higher value
Sequence of Tumor necrosis factor receptor superfamily member 10B (Homo sapiens) (O14763 whole entry, looked up): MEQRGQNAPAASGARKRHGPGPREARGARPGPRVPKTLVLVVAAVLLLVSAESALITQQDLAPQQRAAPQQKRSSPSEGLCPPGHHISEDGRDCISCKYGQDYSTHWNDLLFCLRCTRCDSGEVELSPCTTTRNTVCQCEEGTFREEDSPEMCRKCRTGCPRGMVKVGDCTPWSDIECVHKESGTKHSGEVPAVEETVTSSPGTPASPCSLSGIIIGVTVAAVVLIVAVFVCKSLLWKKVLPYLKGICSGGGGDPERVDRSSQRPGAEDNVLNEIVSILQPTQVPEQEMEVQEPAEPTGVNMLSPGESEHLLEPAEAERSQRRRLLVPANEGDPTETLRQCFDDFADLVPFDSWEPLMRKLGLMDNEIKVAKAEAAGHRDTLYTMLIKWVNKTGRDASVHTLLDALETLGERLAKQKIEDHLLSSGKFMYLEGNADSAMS

[10] = as above; conditions: NB7 neuroblastoma + caspase-8, without TRAIL, luminescence viability, without TRAIL, mean of runs, at 10 µM
[11] = Peg3 promoter reporter inhibitors, retest, confirmation, cell-based, HeLa, luciferase reporter, single concentration (AID 602417;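 active means at 20 µM dose, 40% or more inhibition averaged across four replicates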); conditions: HeLa PEG-Prom luciferase reporter, luminescence, overnight; at 20 µM; stronger effect = higher value
PEG-3 [12] = biological target: PEG-3 (UniProt Q6IN02); experiment: Peg3 promoter luciferase inhibitors, potency, dose response, cell-based, HeLa, CREF/GAPDH counter-screen panel (AID 624167); conditions: CREF/GAPDH counter-screens; HeLa PEG-Prom luciferase reporter, overnight, run 1, dose range 1, at 100 µM (top of the series) unless noted
Sequence of PEG-3 (Q6IN02 whole entry, looked up): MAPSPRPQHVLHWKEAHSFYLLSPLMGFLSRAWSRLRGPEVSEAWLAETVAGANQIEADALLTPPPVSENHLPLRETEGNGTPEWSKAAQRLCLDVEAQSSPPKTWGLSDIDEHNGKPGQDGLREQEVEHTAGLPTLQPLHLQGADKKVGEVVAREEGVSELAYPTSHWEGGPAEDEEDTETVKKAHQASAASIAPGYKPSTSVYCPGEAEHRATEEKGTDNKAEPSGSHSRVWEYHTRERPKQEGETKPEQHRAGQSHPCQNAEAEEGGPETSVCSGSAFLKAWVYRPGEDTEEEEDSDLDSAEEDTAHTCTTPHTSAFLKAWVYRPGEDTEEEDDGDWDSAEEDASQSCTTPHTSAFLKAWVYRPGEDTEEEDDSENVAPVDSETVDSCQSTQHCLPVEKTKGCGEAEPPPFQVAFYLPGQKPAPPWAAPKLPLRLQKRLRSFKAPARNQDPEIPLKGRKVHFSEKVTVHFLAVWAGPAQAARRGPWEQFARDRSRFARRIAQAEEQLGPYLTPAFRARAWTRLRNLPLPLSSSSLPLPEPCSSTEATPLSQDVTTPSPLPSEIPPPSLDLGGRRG

PEG-3 [13] = biological target: PEG-3 (UniProt Q6IN02); experiment: as above; conditions: CREF/GAPDH counter-screens; HeLa PEG-Prom luciferase reporter, overnight, run 2, dose range 1, at 100 µM (top of the series) unless noted
[14] = biological target: Tumor necrosis factor receptor superfamily member 10B (Homo sapiens) (UniProt O14763); experiment: TRAIL sensitizers in caspase-8 expressing neuroblastoma cells, dose response, NB7 cells plus caspase-8, luminescence, panel (AID 652002); conditions: NB7 neuroblastoma +caspase-8, TRAIL sensitization, luminescence viability, NB7+Caspase-8, with TRAIL, run 1; at 12.5 µM (top of the series)
[15] = biological target: Tumor necrosis factor receptor superfamily member 10B (Homo sapiens) (UniProt O14763); experiment: as above; conditions: NB7 neuroblastoma +caspase-8, TRAIL sensitization, luminescence viability, NB7+Caspase-8, with TRAIL, run 2; at 12.5 µM (top of the series)
[16] = as above; conditions: NB7 neuroblastoma +caspase-8, no TRAIL, compound-alone cytotoxicity counter-screen, luminescence viability, NB7+Caspase-8, run 1; at 12.5 µM (top of the series) unless noted
[17] = as above; conditions: NB7 neuroblastoma +caspase-8, no TRAIL, compound-alone cytotoxicity counter-screen, luminescence viability, NB7+Caspase-8, run 2; at 12.5 µM (top of the series) unless noted

SMILES: C#CCOCCOCCOCCNc1nc(N2CCN(C(=O)CCCCCCCCCCNC(=O)[C@H](CCCCN)n3cc(C)nn3)CC2)nc(N2CCN(C(=O)CCCCCCCCCCNC(=O)[C@H](CO)n3cc(CCCSC)nn3)CC2)n1
- inhibition [1]: 4.3% (inactive)
- activation (fluorescence interference) [2]: 3.38% (inactive)

SMILES: CCN(CC)S(=O)(=O)c1ccc(NC(=O)c2cccnc2Cl)c(NC(=O)c2cccnc2Cl)c1
- inhibition [3]: 75.5% (active)
- inhibition [4]: 91.6% (active)
- inhibition [5]: 62.3% (active)

SMILES: CCOC(=O)C1CCN(C(=O)c2cccc(S(=O)(=O)N(CC)c3ccccc3)c2)CC1
- inhibition [1]: 27.8% (inactive)
- activation (fluorescence interference) [2]: 5.38% (inactive)

SMILES: C(=N/Nc1cc(N2CCOCC2)nc(N2CCOCC2)n1)/c1ccccc1
- inhibition [1]: 27.8% (inactive)
- activation (fluorescence interference) [2]: 2.85% (inactive)

SMILES: CC(=O)Nc1ccc(NC(=O)C(C)OC(=O)c2ccccc2C(=O)c2ccc(Cl)c([N+](=O)[O-])c2)cc1 (configuration not stated)
- inhibition [3]: 102% (active)
- inhibition [6]: 72.6% (active)
- inhibition [7]: 102%
- inhibition [8]: 98.8%

SMILES: Cc1[nH]c(=O)c(C(=O)/C=C/c2ccccc2)c2c1CCCC2
- inhibition [3]: 103% (active)
- inhibition [4]: 81.1% (active)
- inhibition [5]: 105% (active)

SMILES: CN1CCN(c2ccccc2NC(=O)COc2ccc(C3CCCCC3)cc2)CC1
- inhibition [1]: 7.86% (inactive)
- activation (fluorescence interference) [2]: 2.41% (inactive)

SMILES: O=C(Nc1ccc(C(=O)N2CCOCC2)cc1)Nc1cccc(C(F)(F)F)c1
- inhibition [3]: 84.2% (active)
- inhibition [6]: 58.5% (active)
- inhibition [7]: 108%
- inhibition [8]: 94.7%

SMILES: CC1=NN(c2ccc(Cl)c(C(=O)O)c2)C(=O)/C1=C/c1ccc(-c2ccccc2[N+](=O)[O-])o1
- inhibition [1]: 16.8% (inactive)
- activation (fluorescence interference) [2]: 6.42% (inactive)

SMILES: Cc1ccc(CS(=O)(=O)c2ncc(Cl)c(C(=O)Nc3nnc(C)s3)n2)cc1
- inhibition [3]: 103% (active)
- inhibition [4]: 31.5% (inactive)
- inhibition [5]: 104% (active)
- activity [9]: 97.2%
- activity [10]: 97.2%

SMILES: COc1ccc2sc(-c3ccccc3OC)c(-c3ccc(OCCN4CCCC4)cc3)c2c1
- inhibition [1]: 27.1% (inactive)
- activation (fluorescence interference) [2]: 6.49% (inactive)

SMILES: CCOC(=O)N1CCC(c2cc(=O)n(-c3ccccc3)[nH]2)CC1
- inhibition [1]: 32.4% (inactive)
- activation (fluorescence interference) [2]: 8.7% (inactive)

SMILES: Cc1ccsc1/C=N/NC(=O)Cc1cc(=O)[nH][nH]1
- inhibition [1]: 17.5% (inactive)
- activation (fluorescence interference) [2]: 8.37% (inactive)

SMILES: O=C(CN1CCN(S(=O)(=O)c2ccc3ccccc3c2)CC1)NC(=O)NC1CCCCC1
- inhibition [1]: 26.3% (inactive)
- activation (fluorescence interference) [2]: 20% (inactive)

SMILES: CCN(CC)CCOc1ccc2c(c1)C(=NNC(=O)c1ccccn1)c1cc(OCCN(CC)CC)ccc1-2
- inhibition [1]: 56.1% (active)
- activation (fluorescence interference) [2]: 15.8% (inactive)

SMILES: O=[N+]([O-])c1c(NCCO)cc(Sc2nc3ccccc3s2)c2nonc12
- inhibition [3]: 102% (active)
- inhibition [1]: 19.9% (inactive)
- activation (fluorescence interference) [2]: 4.65% (inactive)

SMILES: CN(C)CC(O)COc1ccc(C(C)(C)c2ccc(OCC(O)CN(C)C)cc2)cc1 (configuration not stated)
- inhibition [3]: 94.2% (active)
- inhibition [11]: 53% (active)
- inhibition (PEG-3 [12]): 101%
- inhibition (PEG-3 [13]): 99.7%

SMILES: O=S(=O)(Nc1ccc(O)c2ccccc12)c1ccc(OC(F)(F)F)cc1
- inhibition [1]: 21.3% (inactive)
- activation (fluorescence interference) [2]: -2.71% (inactive)

SMILES: Cc1ccc(S(=O)(=O)N2CCN(C(=O)c3ccccc3-c3nc4ccccc4s3)CC2)c(C)c1
- inhibition [1]: 34.1% (inactive)
- activation (fluorescence interference) [2]: 4.66% (inactive)

SMILES: c1ccc(C[C@H]2CNCCN2CCC23CC4CC(CC(C4)C2)C3)cc1
- inhibition [1]: 1.61% (inactive)
- activation (fluorescence interference) [2]: -3.75% (inactive)

SMILES: Cc1cc(C)n(-c2nc(SCC(=O)N3CCCC3)c3c4c(sc3n2)CCCC4)n1
- inhibition [1]: 26.4% (inactive)
- activation (fluorescence interference) [2]: 8.64% (inactive)

SMILES: COc1cccc(/C=N/Nc2cc(C)nc(-c3ccccc3O)n2)c1O
- inhibition [3]: 99.7% (active)
- inhibition [11]: 94.4% (active)
- inhibition (PEG-3 [12]): 100%
- inhibition (PEG-3 [13]): 102%

SMILES: NC(N)=NCCCc1cn(CC(=O)N2CCNCC2)nn1
- inhibition [1]: 9.2% (inactive)
- activation (fluorescence interference) [2]: -2.11% (inactive)

SMILES: C=CCC[C@H](Cc1ccc(F)cc1)C(=O)OC[C@@H](NC(=O)[C@@H](CC=C)CC(=O)N[C@H](CO)Cc1ccccc1)C(C)(C)C
- inhibition [1]: 14.6% (inactive)
- activation (fluorescence interference) [2]: 3.46% (inactive)

SMILES: CCOC(=O)c1c(-c2cccc(C)c2)csc1NC(=O)c1c(-c2ccccc2)noc1C
- inhibition [3]: 101% (active)

SMILES: CCN(CC(=O)NCc1cccs1)C(=O)c1cccc(S(=O)(=O)Nc2ccccc2OC)c1
- inhibition [1]: 36.9% (inactive)
- activation (fluorescence interference) [2]: -3.02% (inactive)

SMILES: COc1ccc(C(CCN(Cc2ccc(OC)c(OC)c2)C(=O)CCl)c2ccccc2)cc1 (configuration not stated)
- inhibition [3]: 103% (active)
- activity [9]: 99.7%
- activity [10]: 99.7%

SMILES: c1ccc2c(CCN3CCNC[C@H]3Cc3cccc4ccccc34)cccc2c1
- inhibition [1]: 24.8% (inactive)
- activation (fluorescence interference) [2]: 8.34% (inactive)

SMILES: COc1cc(NC(=O)c2[nH]cnc2C(N)=O)cc(C(=O)Nc2cccc(C(F)(F)F)c2)c1
- inhibition [3]: 101% (active)
- activity [9]: 86.1%
- activity [10]: 53.4%
- activity, % sensitization [14]: 36.3%
- activity, % sensitization [15]: 52.5%
- activity, % sensitization [16]: 5.71%
- activity, % sensitization [17]: 43.7%
